USP1-UAF1 inh: Inhibitors of USP1/UAF1: Primary Screen; Ubiquitin carboxyl-terminal hydrolase 1 (Homo sapiens), O94782; recombinant USP1/UAF1, Ub-Rhodamine cleavage fluorescence; Potency, µM (top dose mostly 57.1 µM), most hits filed as inhibitors; 390,000 tested, 0.23% active; AID 743255, 2014; active = well fitted inhibition curve with a large enough effect; inconclusive = small, poorly fitted or top-dose-only effect; inactive = no such curve, though single readings can be large or run the other way; also: nearly all actives have a fitted effect of over 60% in size
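1 nM enzyme complex + cpd, 15 min RT; start with Ub-Rho 150nM final; kinetic fluorescence ex 480/em 540, 6 reads q60 s. Buffer 50mM HEPES pH 7.8, 0.5mM EDTA, 0.1 mg/ml BSA, 1mM TCEP, 0.01% Tween-20.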
hERG WT inh: qHTS for Inhibitors of KCHN2 3.1: Wildtype qHTS; AID 720551, 2013; U2OS, BacMam KCNH2, thallium flux FluxOr; hits give low values; Voltage-gated inwardly rectifying potassium channel KCNH2 (Homo sapiens), Q12809; 340,000 tested, 0.37% active; activity change, % at 1.84 µM;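 active = maximum activity change below -70%; inconclusive = maximum activity change between -70% and -50%; inactive = maximum activity change above -50%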
Target sequence (Q12809 whole entry, looked up): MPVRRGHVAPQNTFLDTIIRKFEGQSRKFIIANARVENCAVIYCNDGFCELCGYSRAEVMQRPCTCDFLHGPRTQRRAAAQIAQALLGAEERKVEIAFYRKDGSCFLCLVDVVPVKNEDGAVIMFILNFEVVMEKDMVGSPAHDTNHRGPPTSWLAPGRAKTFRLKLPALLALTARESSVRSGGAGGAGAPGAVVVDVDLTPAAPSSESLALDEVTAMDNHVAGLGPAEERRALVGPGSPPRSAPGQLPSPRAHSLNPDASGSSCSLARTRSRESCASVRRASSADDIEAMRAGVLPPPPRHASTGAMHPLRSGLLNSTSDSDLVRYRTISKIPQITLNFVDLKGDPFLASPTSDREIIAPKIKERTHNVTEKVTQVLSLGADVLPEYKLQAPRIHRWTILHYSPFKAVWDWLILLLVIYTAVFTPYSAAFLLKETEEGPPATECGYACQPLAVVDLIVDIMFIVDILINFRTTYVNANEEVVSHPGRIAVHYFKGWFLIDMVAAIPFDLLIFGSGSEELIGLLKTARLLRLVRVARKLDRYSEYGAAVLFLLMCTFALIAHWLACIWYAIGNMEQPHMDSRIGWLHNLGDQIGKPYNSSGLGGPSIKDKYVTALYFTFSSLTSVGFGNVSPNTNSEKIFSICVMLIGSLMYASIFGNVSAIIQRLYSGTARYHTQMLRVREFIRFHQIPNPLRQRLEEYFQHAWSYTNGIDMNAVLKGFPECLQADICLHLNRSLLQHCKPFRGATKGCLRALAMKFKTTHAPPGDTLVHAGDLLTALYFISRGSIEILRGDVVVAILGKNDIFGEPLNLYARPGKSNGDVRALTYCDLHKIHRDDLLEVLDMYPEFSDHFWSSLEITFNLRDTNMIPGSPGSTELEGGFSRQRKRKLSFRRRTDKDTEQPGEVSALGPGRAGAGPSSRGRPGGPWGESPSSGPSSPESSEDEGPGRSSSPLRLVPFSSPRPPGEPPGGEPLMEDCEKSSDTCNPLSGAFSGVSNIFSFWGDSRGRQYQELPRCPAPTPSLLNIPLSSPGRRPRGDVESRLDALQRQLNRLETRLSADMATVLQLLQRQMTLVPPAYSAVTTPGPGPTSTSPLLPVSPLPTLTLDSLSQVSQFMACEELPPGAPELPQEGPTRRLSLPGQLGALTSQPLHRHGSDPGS
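U2OS cells were transduced with wild-type KCNH2 virus (2.03 x 10^8 / mL) for 4 h at room temperature, then cultured overnight at 37 C. Thallium flux was read with FluxOr dye. Rate constants were normalized to DMSO controls.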
KCNH2 3.1 inh: qHTS for Inhibitors of KCHN2 3.1: Mutant qHTS; Potassium voltage-gated channel subfamily H member 2, brain isoform KCNH2 3.1 (human); U2OS KCNH2 3.1, thallium flux FluxOr; hits give low values; activity change, % (tested at about 1.8 µM); 340,000 tested, 0.95% active;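 active = maximum activity change below -70%; inconclusive = maximum activity change from -70% to -50%; inactive = maximum activity change above -50%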;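 also: thallium influx rate constant from kinetic fluorescence after stimulation buffer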
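We transduce U2OS cells with the mutant 3.1 virus, culture them overnight, load FluxOr with Red40 quencher for 45 min, then add stimulation buffer and read kinetically for 2 min to derive a normalized rate constant.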
FBPA coupling cs: qHTS Assay for Inhibitors of Fructose-1,6-bisphosphate Aldolase from Giardia Lamblia: Coupling assay counterscreen. coupling enzyme system counterscreen, AmpLite Red fluorescence. activity change, negative = inhibition, % at 58.2 µM, hits read low. 290,000 tested, 0.67% active; in the data active = activity change below about -30%
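Final compound at 57.5 uM, incubated 10 min at RT with coupling enzyme reagent (glyceraldehyde-3-phosphate), then 20 min with substrate and AmpLite Red detection. Fluorescence read at 525/598 nm; tests interference with the coupling assay, not aldolase inhibition.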
Giardia kill: Small Molecules that selectively kill Giardia lamblia: qHTS; Giardia lamblia trophozoite viability; 340,000 tested, 0.15% active; activity change, % at 7.66 µM, hits read low; in the data active = activity change below about -80%; inconclusive = between about -30% and that limit;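 also: parasites exposed to compound for two days anaerobically before the ATP read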
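ATP-content bioluminescence gauges trophozoite survival. Cells (100/well) receive compound and incubate anaerobically for 48 hrs at 37 deg C; detection reagent follows for 15-30 min at room temperature.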
Of the large screens only hits and unclear results are named; the others gave an inactive call. A selection: hits, their analogues and other compounds. The true share with any hit is near 1.7%.

CCC1CCCCN1CCCNC(=O)c1ccc(/C=C2/Sc3ccccc3NC2=O)cc1 (configuration not stated)	hERG WT inh inconclusive, KCNH2 3.1 inh -96 (no result: FBPA coupling cs)
c1ccc(COC[C@@H]2CO2)cc1	none (no result: USP1-UAF1 inh, hERG WT inh, KCNH2 3.1 inh, Giardia kill)
COc1ccc(-c2nnc3n2N=C(c2c(OC)cccc2OC)CS3)cc1OC	none (no result: USP1-UAF1 inh, hERG WT inh, KCNH2 3.1 inh, Giardia kill)
COc1ccc(C)cc1N(C(=O)c1ccccc1)c1nc2ccccc2s1	none
COc1cc(C2CC(=O)Oc3ccc(O)cc32)cc(OC)c1OC (configuration not stated)	none (no result: USP1-UAF1 inh, hERG WT inh, KCNH2 3.1 inh, Giardia kill)
COc1ccc(CC2(CO)CCN(Cc3ccc(OC(F)(F)F)cc3)CC2)cc1	hERG WT inh inconclusive, KCNH2 3.1 inh -81.3
Cc1ccc(OC(=O)N(C)C[C@@H]2OCc3cn(nn3)CCCC(=O)N([C@@H](C)CO)C[C@H]2C)cc1	USP1-UAF1 inh inconclusive, KCNH2 3.1 inh -70.3 (no result: FBPA coupling cs, Giardia kill)
OC(COc1ccccc1)CN1CCC(Cc2ccccc2)CC1 (configuration not stated)	KCNH2 3.1 inh -115.4
O=C1C=C(N2CCCCC2)c2ccccc2C1=O	USP1-UAF1 inh 7.9µM (no result: FBPA coupling cs)
C=CCCC/C=C(/C)C(OCc1ccc(OC)cc1)C(CC/C=C(\C)C(N)=O)OC (configuration not stated)	none (no result: USP1-UAF1 inh, hERG WT inh, KCNH2 3.1 inh, Giardia kill)
N#CC1=C(N)OC2=C(C(=O)CCC2)C1c1ccccc1 (configuration not stated)	none
C=CC(C)(C)c1[nH]c2ccccc2c1C1=C(O)C(=O)C(c2c[nH]c3c(CC=C(C)C)cccc23)=C(O)C1=O	none (no result: USP1-UAF1 inh, hERG WT inh, KCNH2 3.1 inh, Giardia kill)
COc1cccc(CNC(=O)C23CN(Cc4ccccc4)CC2C(c2ccc([N+](=O)[O-])cc2)=NO3)c1 (configuration not stated)	KCNH2 3.1 inh -101.8
Cc1[nH]c2ccc3c(ncn3CCC#N)c2c1C	FBPA coupling cs -36
Cc1ccc(S(=O)(=O)Nc2cccc3ncccc23)cc1	none
O=[N+]([O-])c1ccc(/C=N/Nc2nc(-c3ccccc3)c3cc(Br)ccc3n2)o1	KCNH2 3.1 inh -101, Giardia kill -91
O=[N+]([O-])c1cccc2nc(-c3ccccc3)c(-c3ccccc3)nc12	hERG WT inh -132.2, KCNH2 3.1 inh -108.3
CC[C@H](C)[C@H](NC(=O)[C@H](CC(C)C)NC(=O)[C@H](CC(N)=O)NC(=O)[C@@H](NC(=O)[C@@H](N)Cc1ccc(O)cc1)[C@@H](C)CC)C(=O)N[C@@H](Cc1ccc(O)cc1)C(=O)N[C@@H](CCCN=C(N)N)C(=O)N[C@@H](CC(C)C)C(=O)N[C@@H](CCCN=C(N)N)C(=O)N[C@@H](Cc1ccc(O)cc1)C(N)=O	none (no result: USP1-UAF1 inh, hERG WT inh, KCNH2 3.1 inh, Giardia kill)
COc1cccc(NC(=O)/C(C#N)=C/c2c(C)n(Cc3ccc(Cl)cc3)c3ccccc23)c1	none (no result: hERG WT inh, KCNH2 3.1 inh, FBPA coupling cs, Giardia kill)
Cc1cccc(Cn2c(SCCN3CCCCC3)nc3c2c(=O)[nH]c(=O)n3C)c1	KCNH2 3.1 inh -81
CC(C)c1ccc(OCc2ccc(C(=O)N3CCN(c4ccccn4)CC3)cc2)cc1	KCNH2 3.1 inh -72
COc1ccc(N2C(=O)[C@@H]3[C@H](C2=O)[C@H]2c4ccccc4C=CN2[C@@H]3C(=O)Nc2ccccc2)cc1	USP1-UAF1 inh inconclusive
CCOC(=O)c1cc(S(=O)(=O)N2CCN(c3ccccc3OC)CC2)[nH]n1	none (no result: hERG WT inh, KCNH2 3.1 inh, FBPA coupling cs, Giardia kill)
COc1ccc(Nc2cc(C)c3cc([N+](=O)[O-])ccc3n2)cc1	KCNH2 3.1 inh -98.7
COc1ccc(OC(C)C(=O)Nc2cccc(OC)c2)cc1 (configuration not stated)	none
O=C(Nc1ccnn1C1CCN(CCCc2ccccc2)CC1)c1ccccc1	hERG WT inh inconclusive, KCNH2 3.1 inh -85 (no result: FBPA coupling cs)
CC(C)OCCCNC(=S)Nc1ccc(S(N)(=O)=O)cc1	FBPA coupling cs -65.4
Cc1ccc(-c2nc3c(C)cccn3c2Nc2ccccc2C)s1	none (no result: hERG WT inh, KCNH2 3.1 inh, FBPA coupling cs, Giardia kill)
CCc1nn(CC(=O)Nc2ccc(C)c(F)c2)c(=O)c2cc3cc(C)ccc3n12	none (no result: hERG WT inh, KCNH2 3.1 inh, FBPA coupling cs, Giardia kill)
CC(C)C(=O)N1CCN(c2ccc(NC(=O)c3ccc(Br)o3)cc2)CC1	none
Cc1ccc(C)c(OC(=O)CN2C(=O)c3ccccc3C2=O)c1	hERG WT inh -93.9
O=C(c1cccc([N+](=O)[O-])c1)N1c2ncnn2C2(CCCCC2)[C@@H]2CCCC[C@@H]21	none (no result: hERG WT inh, KCNH2 3.1 inh, FBPA coupling cs, Giardia kill)
COc1ccc(C2CC(=O)c3cnc4c(-c5ccccc5)c(C)nn4c3C2)c(OC)c1 (configuration not stated)	none (no result: hERG WT inh, KCNH2 3.1 inh, FBPA coupling cs, Giardia kill)
CC(=O)Oc1ccc2c(c1)O/C(=C\c1ccncc1)C2=O	USP1-UAF1 inh 28µM
CCOC(=O)N1CCc2c(sc(NCc3ccc(N(C)C)cc3)c2C(=O)Nc2ccc(OC)cc2)C1	USP1-UAF1 inh 28µM (no result: hERG WT inh, KCNH2 3.1 inh, FBPA coupling cs, Giardia kill)
CCCOC(=O)c1c(NC(=O)c2cc3ccccc3c(=O)o2)sc2c1CCC(C)C2 (configuration not stated)	none (no result: hERG WT inh, KCNH2 3.1 inh, FBPA coupling cs, Giardia kill)
CCc1nn(CC(=O)NC(C)CC)c(=O)c2cc3occc3n12 (configuration not stated)	none (no result: hERG WT inh, KCNH2 3.1 inh, FBPA coupling cs, Giardia kill)
COc1ccccc1OCCCn1cc(C#N)c2ccccc21	FBPA coupling cs -32
O=C(/C=C/c1ccc(O)cc1)OC[C@H]1O[C@@H](Oc2c(-c3ccc(O)cc3)oc3cc(O)cc(O)c3c2=O)[C@H](O)[C@@H](O)[C@@H]1O	none (no result: USP1-UAF1 inh, hERG WT inh, KCNH2 3.1 inh, Giardia kill)
CCc1ccc(-c2nn(CC(=O)NC3CCCCC3)c3c2cnc2ccc(F)cc23)cc1	none (no result: hERG WT inh, KCNH2 3.1 inh, FBPA coupling cs, Giardia kill)
N=c1c2c(-c3ccccc3)c(-c3ccccc3)oc2ncn1CCCN1CCOCC1	none
CC1CCCN(S(=O)(=O)c2cccc(-c3cn4cccnc4n3)c2)C1 (configuration not stated)	KCNH2 3.1 inh -109.7
CC(=O)c1ccc(NC(=S)NCCc2ccc(S(N)(=O)=O)cc2)cc1	none
c1ccc2c(c1)CC(N1CCCCC1)c1ccccc1S2 (configuration not stated)	none (no result: FBPA coupling cs)
CCN(CC)c1ccc(NC2=C(Cl)C(=O)c3ccccc3C2=O)cc1	USP1-UAF1 inh inconclusive, FBPA coupling cs -38.4
COc1cc2c(C(=O)c3ccccc3)c3c4c(cc(OC)c(OC)c4c2cc1OC)CCN3C	none (no result: USP1-UAF1 inh, hERG WT inh, KCNH2 3.1 inh, Giardia kill)
c1ccc(Cc2nnc3n2N=C(c2ccccc2)CS3)cc1	FBPA coupling cs -54
CC(C)C(=O)N1CCN(c2ccc(NC(=O)c3ccc([N+](=O)[O-])o3)cc2Cl)CC1	Giardia kill -87.9
CC(C)c1ccc(COc2ccc(C(=O)N3CCOCC3)cc2)cc1	none
CN(C)c1cncc(C(=O)O)c1	FBPA coupling cs -55
CC1CCCCC1NC(=O)CSc1ccsc1[N+](=O)[O-] (configuration not stated)	Giardia kill inconclusive
Cc1oc(-c2ccccc2Cl)nc1CS(=O)CC(=O)NC1CC1 (configuration not stated)	hERG WT inh -261 (no result: FBPA coupling cs)
O=C1/C(=C\c2cccs2)Sc2ccc3ccccc3c21	USP1-UAF1 inh 32µM
COc1cccc(OCC(O)CN2CCN(c3ccc(Cl)cc3)CC2)c1 (configuration not stated)	none
Cn1c(=O)c(NCCc2ccccc2)c2c3c(cccc31)C(=O)c1ccccc1-2	hERG WT inh -70, KCNH2 3.1 inh -83
COc1ccccc1C(=O)Nc1ccnn1C1CCN(C)CC1	none (no result: FBPA coupling cs)
CC1(c2ccc(OCC#N)cc2)C=C(c2ccc(OCC#N)cc2)n2nc(C(F)(F)F)nc2N1 (configuration not stated)	KCNH2 3.1 inh -106

Bioassay records deposited in PubChem BioAssay by National Center for Advancing Translational Sciences (NCATS).
